Data as given in PubChem BioAssay (NCATS).
Inconclusive results are not listed. Activity calls are given as the source filed them. The call rests on the fitted dose curve; in most records, active means well fitted curve in the direction sought with a large enough effect; inconclusive means small, poorly fitted or top-dose-only effect, or another doubt; inactive means no such curve, though single readings can be large; an effect the other way counts as inactive or inconclusive. Residues, ends and D or L forms follow the SMILES beside them. *: point of attachment. Cbz = O=C(OCc1ccccc1)*

Columns and labels:
[1] = qHTS for inhibitors of adenylyl cyclases using a fission yeast platform: a pilot screen against the NCATS LOPAC library (AID 1347410); details: S. pombe CHP2027, fbp1-GFP fluorescence, 18 h, yeast expressing mammalian AC9 and human GNAS; series mostly up to 57.5 µM
Outline: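 Read-out: fbp1-GFP fluorescence by laser scanning cytometry (488 nm laser), a gain of signal when AC/cAMP-PKA signalling is inhibited. Strain CHP2027 expressing AC9, GNAS and PDE4D2; compounds at up to 57 µM; 18 h, 30C.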

[2] = Validation qHTS assay for inhibitors of Activation Induced Cytidine Deaminase (AID): UDG Counterscreen signal (AID 1347427); details: biochemical UDG counterscreen, fluorescence signal; series mostly up to 115 µM
Outline: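 Fluorescence at 560 nm excitation, 665 nm emission reports UDG signal after 250 mM NaOH (2x) addition and 30 min. Enzymes (AID 1 uM, UDG 2 U/mL, at 4/3x) preincubated 10 min with compound, then 4 h with 4x 250 nM DJC20/DJC23 substrate at room temperature.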

[3] = target: Single-stranded DNA cytosine deaminase (Homo sapiens) (UniProt Q9GZX7); experiment: Validation qHTS assay for inhibitors of Activation Induced Cytidine Deaminase (AID): AID signal (AID 1347429); details: Recombinant AID, FRET ssDNA deamination with UDG, fluorescence; series mostly up to 115 µM
Outline: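 Compounds (final up to 114 uM) preincubated with AID plus UDG; 250 nM DJC20/DJC23 substrate mix (4x stock) added, 4 hr at room temperature, then NaOH, 30 min. Read 1 fluorescence at 540 nm excitation, 590 nm emission.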

[4] = Primary qHTS for inhibitors of La Crosse Virus (LACV) - induced cell death in SH-SY5Y cells (AID 1508616); details: SH-SY5Y LACV cytopathicity rescue, ATP luminescence, 6 d; series mostly up to 9.63 µM; further: potency means the concentration at half of the fitted maximal effect
Outline: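 Rescue of virus-induced death was read as ATPLite luminescence after 6 days at 37C, scaled between DMSO wells with LACV and without virus. Cells were SH-SY5Y, 6000/well, infected at 0.01 MOI after compound addition.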

Measured: Potency

Single-stranded DNA cytosine deaminase (Homo sapiens), sequence (Q9GZX7 whole entry, looked up): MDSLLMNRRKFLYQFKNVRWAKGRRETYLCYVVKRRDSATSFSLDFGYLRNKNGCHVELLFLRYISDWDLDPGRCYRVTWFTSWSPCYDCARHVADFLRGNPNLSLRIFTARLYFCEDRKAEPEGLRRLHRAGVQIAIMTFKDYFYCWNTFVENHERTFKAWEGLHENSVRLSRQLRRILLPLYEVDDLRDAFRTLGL

COc1ccc(CCN(C)CCc2ccc(OC)c(OC)c2)cc1OC
inactive: all assays above

CC(C)[C@H](NC(=O)OCc1ccccc1)C(=O)N[C@H](C=O)Cc1ccccc1 (Cbz-Val-Phe-aldehyde)
inactive: all assays above

CNCCNS(=O)(=O)c1cccc2cnccc12
inactive: all assays above

O=C(N[C@@H](Cc1ccccc1)C(=O)CCl)OCc1ccccc1
active: [4] 1 µM
inactive: all other assays above

CC(=O)SC1CC2=CC(=O)CC[C@]2(C)C2CC[C@@]3(C)C(CC[C@@]34CCC(=O)O4)C12 (stereo partly specified)
inactive: all assays above

O=C1Nc2ccc(I)cc2/C1=C/c1cc(Br)c(O)c(Br)c1
inactive: all assays above

CCC1(O)CC2CN(CCc3c([nH]c4ccccc34)[C@@](C(=O)OC)(c3cc4c(cc3OC)N(C=O)C3[C@]45CCN4CC=C[C@@](CC)([C@@H](OC(C)=O)[C@]3(O)C(=O)OC)[C@H]45)C2)C1 (stereo partly specified)
inactive: all assays above

CC[C@@H]1Cc2cc(O)ccc2C2=C1c1ccc(O)cc1C[C@H]2CC
inactive: all assays above

N[C@@H](CS(=O)O)C(=O)O
inactive: all assays above

Nc1ncnc2c1nc(Sc1ccc(Cl)cc1)n2[C@H]1OC2COP(=O)(O)O[C@@H]2C1O (stereo partly specified)
inactive: all assays above

CCN(CC)CCCCCCCCOC(=O)c1cc(OC)c(OC)c(OC)c1
inactive: [1] | [2] | [3]

O=C(O)c1cc(=O)cc(C(=O)O)[nH]1
inactive: all assays above

CC(/C=C/c1cccc(Oc2ccc(F)cc2)c1)N(O)C(N)=O (stereo unspecified)
inactive: all assays above

C[C@H]1CC2C3CCC4=CC(=O)C=C[C@]4(C)[C@@]3(Cl)[C@@H](O)C[C@]2(C)[C@@]1(O)C(=O)CO (stereo partly specified)
inactive: all assays above

COC(=O)C1=C(C)NC(C)=C([N+](=O)[O-])C1c1ccccc1C(F)(F)F (stereo unspecified)
inactive: all assays above

NC1CONC1=O (stereo unspecified)
inactive: all assays above

CCCCCCC(=O)OC1CC(C)(C)NC(C)(C)C1
inactive: all assays above

CC(C)(CO)Cc1cc(C(C)(C)C)c(O)c(C(C)(C)C)c1
inactive: all assays above

CCn1c(=O)[nH]c2cc(Cl)c(Cl)cc21
inactive: all assays above

NC1(C(=O)O)CCCCC1
inactive: all assays above

CCCCCCCCCC[Si](C)(C)CCC(=O)NC(Cc1ccc(C)cc1)c1ccccc1 (stereo unspecified)
inactive: all assays above

O=C(O)C1CN(CCCP(=O)(O)O)CCN1 (stereo unspecified)
inactive: all assays above

CCCCCCCC/C=C\CCCCCCCC(=O)NCCc1ccc(O)c(O)c1
active: [4] 2.82 µM
inactive: all other assays above

NC(=O)c1cc[n+](CC2=C(C(=O)O)N3C(=O)[C@@H](NC(=O)[C@@H](c4ccccc4)S(=O)(=O)[O-])[C@H]3SC2)cc1
inactive: all assays above

CC(=O)NNC(=O)N1Cc2ccccc2Oc2ccc(Cl)cc21
inactive: all assays above

O=c1[nH]c(=S)[nH]c(-c2ccccc2)c1Cc1c(O)ccc2ccccc12
inactive: all assays above

COc1ccccc1N1CCN(CCCCNC(=O)c2ccc3ccccc3c2)CC1
inactive: all assays above

NCCNS(=O)(=O)c1cccc2c(Cl)cccc12
inactive: all assays above

Clc1nccc2c1ccc1ccccc12
inactive: all assays above

CCC(=O)N1CCN(C(=O)c2ccccc2)CC1
inactive: all assays above

O=c1[nH]c2ccccc2c2ccccc12
inactive: all assays above

Nc1ncnc2c1c(-c1ccc(Oc3ccccc3)cc1)cn2C1CCCC1
inactive: all assays above

CC(=O)C(C)=O
inactive: all assays above

N=C(N)SCCc1cnc[nH]1
inactive: all assays above

O=C1NC(=O)c2cc(Nc3ccccc3)c(Nc3ccccc3)cc21
inactive: all assays above

Cn1ccnc1
inactive: all assays above

OC[C@H]1O[C@@H](n2cnc3cncnc32)[C@H](O)[C@@H]1O
inactive: all assays above

CCCCCCCCCCCCCCC[C@H](O)[C@H](N)CO
inactive: all assays above

CCCCS(=N)(=O)CC[C@H](N)C(=O)O (stereo partly specified)
inactive: all assays above

O=S(=O)(c1cccc2c(Cl)cccc12)N1CCCNCC1
inactive: [1] | [2] | [4]

C=CC1(C)CC(=O)C2(O)C(C)(O1)C(OC(C)=O)C(O)C1C(C)(C)CCC(O)C12C (stereo unspecified)
inactive: [2] | [3] | [4]

CCCn1c(=O)c2c(ncn2C)n(CCC)c1=O
inactive: all assays above

Cn1cc(C(=O)OCC2CCN(CCNS(C)(=O)=O)CC2)c2ccccc21
inactive: [1] | [3] | [4]

C[C@@]1(C2CCCC2)Cc2cc(OCC(=O)O)c(Cl)c(Cl)c2C1=O
inactive: all assays above

CCCCCCCCCCCCCCCCCCOC[C@H](COP(=O)([O-])OCC[N+](C)(C)C)OC
inactive: [2]

CCC1(O)CC2CN(CCc3c([nH]c4ccccc34)[C@@](C(=O)OC)(c3cc4c(cc3OC)N(C)C3[C@]45CCN4CC=C[C@@](CC)([C@@H](OC(C)=O)[C@]3(O)C(=O)OC)[C@H]45)C2)C1 (stereo partly specified)
inactive: [2] | [3] | [4]

O=C(O)[C@H]1NCCC[C@H]1C(=O)O
inactive: all assays above

COc1ccc2c(c1)CCC1C2CC[C@@]2(C)C1CC[C@@H]2NCCCCCCN1C(=O)C=CC1=O (stereo partly specified)
inactive: [1] | [2] | [4]

N#Cc1cc2nc(O)c(O)nc2cc1[N+](=O)[O-]
inactive: [1] | [3] | [4]

Cc1nc(N=Nc2cc(S(=O)(=O)O)c3cc([N+](=O)[O-])cc(S(=O)(=O)O)c3c2)c(COP(=O)(O)O)c(C=O)c1O
inactive: [1] | [2] | [4]

CN(C)S(=O)(=O)c1ccc2c(c1)/C(=C/c1cc3c([nH]1)CCCC3)C(=O)N2
inactive: [2]

S=C(S)N1CCCC1
inactive: [2] | [3]

CCCC[C@@]1(C2CCCC2)Cc2cc(OCC(=O)O)c(Cl)c(Cl)c2C1=O
inactive: all assays above

CC#CCOC(=O)c1c(C)nc2sc3c(c2c1N)CCC(O)C3 (stereo unspecified)
inactive: [1] | [4]

CC1CCN=C(N)S1 (stereo unspecified)
inactive: all assays above

N=C(N)c1ccc(N)cc1
inactive: all assays above

CC(C)NC[C@H](O)COc1cccc2ccccc12
inactive: [4]

Nc1ccc(-c2nc3ccc(-c4nc5ccc(N)cc5[nH]4)cc3[nH]2)cc1
inactive: [1] | [3]

C=CCNc1ncnc2ccc(Br)cc12
inactive: [1] | [3] | [4]

CCCC(=O)NCCc1c2n(c3ccc(OC)cc13)CCCc1ccccc1-2
inactive: [1] | [3] | [4]

C=CCN1CCc2c(cc(O)c(O)c2Br)[C@@H](c2ccccc2)C1
inactive: [1] | [2] | [4]

N#CC(=C(\N)Sc1ccccc1N)/C(C#N)=C(/N)Sc1ccccc1N
inactive: [1] | [3] | [4]

N[C@@H](CCCC(=O)O)C(=O)O
inactive: [1] | [4]

O=[N+]([O-])c1cccc2c(Br)[nH]nc12
inactive: [1] | [2] | [4]

CCCCOC(=O)NS(=O)(=O)c1sc(CC(C)C)cc1-c1ccc(Cn2c(CC)nc3c(C)cc(C)nc32)cc1
inactive: all assays above

COc1cc([C@@H]2c3cc4c(cc3[C@H](O)C3COC(=O)[C@@H]32)OCO4)cc(OC)c1OC (stereo partly specified)
inactive: all assays above

CCCCCCCCCCC(C)(C)C(=O)Nc1c(OC)cc(OC)cc1OC
inactive: all assays above

CN[C@H](CC(=O)O)C(=O)O
inactive: [1] | [3] | [4]

Cc1ccccc1/C=C/C1=NCCN1
inactive: [1] | [3] | [4]

C#CC(N)CCC(=O)O (stereo unspecified)
inactive: all assays above

N#C/C(=C\c1ccc(O)c(O)c1)C(=O)NCCc1ccccc1
inactive: all assays above

O=C(O)/C=C/c1cnc[nH]1
inactive: [2] | [3] | [4]

C=CCN1CCc2c(cc(O)c(O)c2Cl)C(c2ccccc2)C1 (stereo unspecified)
inactive: [1] | [2] | [4]

NC(=Nc1ccccc1)NC(=O)c1nc(Cl)c(N)nc1N
inactive: all assays above

Cc1nc(N=Nc2ccc(S(=O)(=O)O)cc2S(=O)(=O)O)c(COP(=O)(O)O)c(C=O)c1O
inactive: all assays above
